Screening results: PubChem BioAssay, National Center for Advancing Translational Sciences (NCATS)
Shown are actives, neighbours in structure and some others; about 17% of the full set was active somewhere.
S2 tox: cell viability loss in ATXN counter-screen; 400,000 compounds, 0.49% hits; S2 cells (HEK-293 line with an ATXN2-luciferase reporter) viability, CellTiter-Fluor protease fluorescence, 24 h; Potency, µM (series often up to 56.7 µM), hits mostly cytotoxic; further: nearly all actives have a fitted effect of over 40% in size
ATXN2 expr inh: inhibitors of ATXN2 expression; AID 1745845; Potency, µM (series often up to 57 µM), inactives show at the highest dose activity change, negative = inhibition, most hits filed as inhibitors; 360,000 compounds, 0.72% hits; HEK-293 ATXN2-luciferase reporter, luminescence, 24 h; further: on the % scale 0 is the no-effect control and ±100 the full control effect; nearly all actives have a fitted effect of over 55% in size
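ATXN2-luciferase reporter cells (luciferase flanked by upstream and downstream ATXN2 gene portions) were treated 24 h at 37 °C with compounds at up to 57 uM. SteadyGlo luminescence gave expression; GF-AFC fluorescence gave viability.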
TDP1 cell noCPT: qHTS for Inhibitors of human tyrosyl-DNA phosphodiesterase 1 (TDP1): qHTS in cells in absence of CPT; 420,000 compounds, 15% hits; AID 686978, 2013; Potency, µM (top dose mostly 46.2 µM), for the others: at the top dose activity change, negative = growth inhibition, hits mostly inhibitors; DT40 Tdp1-/- hTDP1 cells, no CPT, ATP luminescence, 48 h; further: on the % scale 0 is the no-effect control and ±100 the full control effect; nearly all actives have a fitted effect of over 55% in size
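Growth of hTDP1-complemented DT40 Tdp1-knockout cells is measured by ATP luminescence after at least 48 hr compound exposure at 37 °C, with DMSO substituting for the 20 nM CPT used in the parallel screen.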
TDP1 cell CPT: DT40-hTDP1 cell growth loss with CPT. 420,000 compounds, 12% hits. chicken DT40 Tdp1-/-;hTDP1 cells + 20 nM CPT, ATP luminescence, 48 h. Potency, µM (titrated, usually from 46.2 µM), inactives show at the top dose activity change, negative = growth inhibition, usual class: inhibitors. AID 686979; further: on the % scale 0 is the no-effect control and ±100 the full control effect; nearly all actives have a fitted effect of over 55% in size
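Cell growth measured by CellTiter-Glo luminescence after a minimum 48 h, 37 C compound exposure with 20 nM CPT in Tdp1-knockout DT40 cells stably expressing hTDP1, seeded 400/well; qHTS titration format.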
TGFb inhibitor: blocks TGF-b signaling; HepG2 CAGA-GFP TGF-b/SMAD3 reporter, GFP fluorescence, 18 h; TGF-beta stimulated, 500 pg/mL final; Potency, µM (titrated, usually from 46.1 µM), inactives show at the top dose activity, negative = inhibition, most hits filed as inhibitors; 410,000 compounds, 1.2% hits; AID 588855; further: on the % scale 0 is the no-effect control and ±100 the full control effect; nearly all actives have a fitted effect of over 65% in size
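TGF-beta reporter screen: HEPG2 CAGA-GFP, 1% FBS, 500 pg/mL TGF-beta final, 18 h; per-cell GFP summed per well; curves fitted and categorized by class.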
HepG2 tox: HepG2 cytotoxicity, counter-screen for TGF-b inhibitors; HepG2 CAGA-GFP viability, ATP luminescence, 18 h; 410,000 compounds, 0.76% hits; Potency, µM (series often up to 46.1 µM), without a hit: top-dose activity change, negative = cytotoxicity, actives largely listed as cytotoxic
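HepG2 CAGA-GFP cells (1000/well, DMEM with 1% FBS) received compound, then TGF-beta at 500 pg/mL final, and were incubated 18 hours at 37 degrees C. Viability was read by CellTiter-Glo luminescence. Media-only wells were set as complete cell-killing and DMSO as no toxicity.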
Starred values were filed as active, the others as inactive; i = inactive; ? = inconclusive; · = no result shown. The call rests on the fitted dose curve; in most records, active means well fitted curve in the direction sought with a large enough effect; inconclusive means small, poorly fitted or top-dose-only effect, or another doubt; inactive means no such curve, though single readings can be large; an effect the other way counts as inactive or inconclusive. Potency means the concentration at half of the fitted maximal effect.

SMILES	S2 tox	ATXN2 expr inh	TDP1 cell noCPT	TDP1 cell CPT	TGFb inhibitor	HepG2 tox
Cn1cc(SCC(N)=O)c2ccccc21	?	0%	-3%	-17%	3%	-2%
CCOc1cc(/C=N/O)cc(Br)c1OCC	i	6%	-28%	-2%	-7%	-23%
O=C(NCCCN1CCN(c2ccc(F)cc2)CC1)c1ccc2nc(CCc3ccccc3)oc2c1	·	·	?	?	13%	-2%
CCCn1c2ccccc2c2cnn(CC(=O)NC3CCN(Cc4ccccc4)CC3)c(=O)c21	i	-25%	?	16µM*	1%	-14%
COCC(=O)Nc1ccc(N2CCCC2)c(S(=O)(=O)Nc2ccccc2OC)c1	?	·	-24%	-18%	-17%	-20%
Brc1cccc(-c2nc3c4ccccc4ccn3c2Cc2ccsc2)c1	i	42%	?	26µM*	-9%	-6%
O=C(Nc1cc(Cl)cc(Cl)c1)c1coc(=O)c(Br)c1	i	5%	12µM*	1.6µM*	-1%	22%
CCOc1cccc(C2c3[nH]c4ccccc4c3CCN2C(=O)CSCc2ccc(F)cc2)c1 (stereo unspecified)	·	·	26µM*	18µM*	?	-33%
O=C(COc1ccc(S(=O)(=O)NC2CCCCC2)cc1)N1CCN(c2cccc(Cl)c2)CC1	i	-20%	16µM*	?	?	-17%
COc1ccc(C(Nc2ccccn2)c2ccc3ccc(C)nc3c2O)cc1C (stereo unspecified)	?	?	?	?	?	-35%
O=C(NCCc1ccccn1)c1cc(-c2ccccc2Cl)nc2ccccc12	i	-10%	18µM*	-30%	-21%	-13%
CCOC(=O)c1ccc([N+](=O)[O-])c(CS(=O)(=O)c2ccc(Cl)cc2)c1	i	·	-24%	-21%	-4%	-8%
CC(=O)Oc1ccccc1C(=O)N(C1CCCCC1)C1CCCCC1	i	6%	13µM*	23µM*	?	-32%
CCN(CC)C(=O)c1ccc(-c2cccs2)s1	i	23%	?	2%	-16%	-10%
CCCc1nnc(NC(=O)c2nc(S(=O)(=O)Cc3cccc(C)c3)ncc2Cl)s1	·	?	?	?	?	-99%
COC(=O)c1ccc(Nc2nc(-c3ccc(C)cc3)nc3ccccc23)cc1	i	9%	7.3µM*	13µM*	0%	-17%
O=C1CC(N2CCN(Cc3ccc4c(c3)OCO4)CC2)C(=O)N1c1cccc(Cl)c1 (stereo unspecified)	?	-1%	-6%	-3%	-1%	-1%
CCC(=O)N1CCc2cc(CNC(=O)Cc3ccc(OC)c(OC)c3)ccc21	·	·	?	-23%	0%	-9%
CC1(C)COC(Cc2ccccc2)=N1	i	·	-1%	1%	6%	8%
CCc1nc2ccccc2n1CCCCOc1cccc(C)c1	?	?	23µM*	?	?	-40%
COc1ccc(CCNC(=O)CCn2c(=O)c3ccccc3n(Cc3ccccc3C)c2=O)cc1OC	i	6%	18µM*	15µM*	0%	1%
Cc1ccc(-c2nn3c(C)nnc3c3ccccc23)cc1S(=O)(=O)N(C)CCO	i	25%	?	?	-25%	-21%
CCOC(=O)C1CCCN(C(=O)Cn2nc(CC)n3c(cc4sccc43)c2=O)C1 (stereo unspecified)	i	-14%	?	?	-5%	-26%
CN1N=C(C(=O)Nc2ccc3c(c2)CCC3)CCC1=O	i	24%	-18%	-24%	7%	0%
Cn1nnnc1SCCCNCc1cc(Cl)ccc1OCc1ccccc1F	?	?	8.2µM*	21µM*	-20%	-56%
SMILES	S2 tox	ATXN2 expr inh	TDP1 cell noCPT	TDP1 cell CPT	TGFb inhibitor	HepG2 tox
CCOC(=O)C1CCN(C(=O)c2ccc3c(c2)sc2nc(-c4ccccc4)cn23)CC1	·	·	23µM*	6.5µM*	?	-18%
O=C(Nc1ccccc1-c1ccccc1)C1CCCN(c2ncccn2)C1 (stereo unspecified)	i	1%	-21%	6%	-20%	0%
Cc1cccc(N2C(=O)CSC23C(=O)N(Cc2cccc(C(F)(F)F)c2)c2ccccc23)c1 (stereo unspecified)	i	?	16µM*	18µM*	?	-13%
Cc1ccc(-c2noc(-c3cccnc3NCc3ccco3)n2)cc1	i	140%	?	-21%	-13%	-3%
COc1ccc(N2CCN(C(=O)c3cnc(N4CCOCC4)c4ccccc34)CC2)cc1	·	·	23µM*	?	20%	0%
Cc1ccc(S(=O)(=O)N(Cc2ccccc2)C(C)C)cc1	i	-4%	18µM*	18µM*	?	-31%
Cc1c(CCNC(=O)c2ccc(Br)o2)sc2nc(-c3ccc(Cl)cc3)nn12	·	·	23µM*	18µM*	11µM*	-33%
O=C(COC(=O)c1ccccc1C(=O)c1ccc(Cl)cc1)NCCc1ccccc1	i	-6%	?	?	?	-35%
Cc1ccc(Nc2nc(N)c([N+](=O)[O-])c(NCc3ccco3)n2)cc1C	?	-8%	?	26µM*	16µM*	-69%
CCOC(=O)[C@]12CCCC=C1N(Cc1ccc(Cl)cc1Cl)C(=O)[C@H](CC(=O)NCc1cccc3ccccc13)C2	i	-17%	16µM*	26µM*	·	·
CN1CCCN(c2cc(-c3ccc4ccccc4c3)nc3ccnn23)CC1	i	-9%	21µM*	21µM*	21%	-8%
OC(c1ccccc1)(c1ccccc1)C1CCN(CCCOc2ccccc2Cl)CC1	?	?	16µM*	21µM*	·	·
